Molecules are shown by their SMILES. Active and inactive are the calls of the source. How the calls were made is not given here.

The values below come from PubChem BioAssay.

Sequence of Pantothenate synthetase (Mycobacterium tuberculosis (strain ATCC 25618 / H37Rv)) (P9WIL5 whole entry, looked up): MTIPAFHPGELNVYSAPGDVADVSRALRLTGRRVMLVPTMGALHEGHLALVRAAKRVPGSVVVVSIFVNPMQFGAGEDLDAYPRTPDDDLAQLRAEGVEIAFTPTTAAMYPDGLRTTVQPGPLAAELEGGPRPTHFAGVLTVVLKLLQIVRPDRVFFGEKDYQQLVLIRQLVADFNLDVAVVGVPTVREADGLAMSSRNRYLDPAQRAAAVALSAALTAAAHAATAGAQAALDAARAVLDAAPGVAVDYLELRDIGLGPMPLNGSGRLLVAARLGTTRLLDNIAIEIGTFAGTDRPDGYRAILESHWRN

The assay has as its target Pantothenate synthetase (Mycobacterium tuberculosis (strain ATCC 25618 / H37Rv)) (UniProt P9WIL5). Kind of assay: Recombinant Mtb pantothenate synthetase (PanC) inhibitors, coupled enzyme, confirmatory (AID 375).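 Further: 0% = full reaction with vehicle and 100% = no enzyme background.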 The note with it: coupled enzyme assay; at 10 µM, stronger effect = higher value.
Broadly, the inhibition is the relative decrease from the control value, in per cent. With `COc1cc(NC(=O)Nc2cccc(Cl)c2)c(OC)cc1NC(=O)CN1CCCCC1`, the inhibition is 2% (inactive).

With `CCn1nnnc1SCC(=O)Nc1nc(-c2cccs2)cs1`, the inhibition is 0% (inactive).

For `COc1ccc(N2CCN(C(c3cccs3)C(C)NC(=O)c3ccco3)CC2)cc1` (stereo unspecified), the inhibition is 0% (inactive).

For the molecule `CCCC(=O)Nc1cc(-c2nnc(OC)c3ccccc23)ccc1N1CCOCC1`, the inhibition is 0% (inactive).

In the case of `Cc1ccc(CNC(=O)C2CCCN(S(=O)(=O)c3cccnc3)C2)cc1` (stereo unspecified), the inhibition was 0% (inactive).

In the case of `COc1cc(C)nc(NS(=O)(=O)c2ccc(C)cc2)n1`, the inhibition is 5% (inactive).

As to `COc1cc2c(cc1OC)CN(Cc1nc3ccsc3c(=O)[nH]1)CC2`, the inhibition is 6% (inactive).

On to `O=S(=O)(Nc1ccc(Cc2ccncc2)cc1)N1CCCC1`, for which the inhibition is 0% (inactive).

`COc1ccc(OC(C)C(=O)N2CC(C)OC(C)C2)cc1` (stereo unspecified): the inhibition is 10% (inactive).

In the case of `COc1cccc(C2CC(c3ccc(C)cc3)n3nc(N)nc3N2)c1` (stereo unspecified), the inhibition is 15% (inactive).

With `COC(=O)c1ccccc1NC(=O)CN1CCC(n2nnc3cc(F)ccc32)CC1`, the inhibition is 0% (inactive).

Turning to `CCOC(=O)N1CCN(c2c(NCCCOC(C)C)c(=O)c2=O)CC1`, the inhibition was 4% (inactive).

Regarding `CCOC(=O)c1ccc(N2C(=O)CC(N(C)CCc3ccc(OC)c(OC)c3)C2=O)cc1` (stereo unspecified), the inhibition was 2% (inactive).

Regarding `Cn1c(C(=O)NCCN2CCN(c3ccccc3F)CC2)cc2c(=O)n(C)c3ccccc3c21`, the inhibition is 7% (inactive).

In the case of `Cn1c(=O)n(Cc2ccc(F)cc2)c(=O)c2c1nc1n2CCCN1Cc1ccccc1`, the inhibition was 0% (inactive).

On to `CS(=O)(=O)Nc1ccc(C(=O)NCc2ccco2)cc1`, for which the inhibition is 0% (inactive).
